Data published in the supplement of paper PMC9262897, “Low-cost anti-mycobacterial drug discovery using engineered E. coli” (Nature Communications, 2022).
Counter-ions that a name gives are not always drawn. ± gives the standard deviation of the averaged measurements.

System: E. coli TESEC Mtb Alr
Assay: growth (OD600 after 10 h); higher = more growth (less inhibition)
Conditions: compound 0.1 mM
Protocol: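 TESEC Mtb Alr E. coli, or the Alr+ wild-type control, in 384-well plates with Prestwick library compounds at 0.1 mM and 1% DMSO, across arabinose induction levels of 1E3 to 1E7 nM. Growth is read as OD600 after 10 h at 37 °C in triplicate biological replicates.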

[1] = arabinose 1000 nM, raw OD600 reference: median of DMSO wells 0.294, cell-free background 0.041
[2] = arabinose 10000 nM, raw OD600 reference: median of DMSO wells 0.264, cell-free background 0.041
[3] = arabinose 100000 nM, raw OD600 reference: median of DMSO wells 0.201, cell-free background 0.041
[4] = arabinose 1000000 nM, raw OD600 reference: median of DMSO wells 0.193, cell-free background 0.041
[5] = arabinose 10000000 nM, raw OD600 reference: median of DMSO wells 0.146, cell-free background 0.041

**Q.** Which growth [1] does the source give for `CC(=O)NC[C@H]1CN(c2ccc(N3CCOCC3)c(F)c2)C(=O)O1` [Linezolid] here?
**A.** Its growth is 0.0465 ± 0.0021.

**Q.** And the growth [2]?
**A.** Its growth is 0.0406 ± 0.00046.

**Q.** What about the growth [3] of the same compound?
**A.** The growth was 0.0473 ± 0.0018.

**Q.** What about the growth [4] of the same compound?
**A.** Its growth is 0.0402 ± 0.00055.

**Q.** What about the growth [5] of the same compound?
**A.** Its growth is 0.0474 ± 0.0016.

**Q.** Which growth [1] does the source give for `CC(C)(C)NC[C@H](O)c1ccc(O)c(CO)c1` [Levalbuterol hydrochloride] here?
**A.** The growth was 0.305 ± 0.011.

**Q.** And the growth [2]?
**A.** The growth was 0.273 ± 0.0041.

**Q.** What about the growth [3] of the same compound?
**A.** Its growth is 0.197 ± 0.0075.

**Q.** And the growth [4]?
**A.** The growth was 0.214 ± 0.023.

**Q.** And the growth [5]?
**A.** The growth was 0.141 ± 0.0037.

**Q.** With `CN(C/C=C/C#CC(C)(C)C)Cc1cccc2ccccc12` [Terbinafine] as the compound, how does the growth [1] read?
**A.** The growth was 0.272 ± 0.0085.

**Q.** What about the growth [2] of the same compound?
**A.** The growth was 0.226 ± 0.025.

**Q.** And the growth [3]?
**A.** The growth was 0.177 ± 0.0062.

**Q.** What about the growth [4] of the same compound?
**A.** Its growth is 0.085 ± 0.0043.

**Q.** And the growth [5]?
**A.** Its growth is 0.174 ± 0.0062.

**Q.** How did the growth [1] turn out when `OCC(O)CN1CCN(c2ccccc2)CC1` (racemic) [Dropropizine (R,S)] was run?
**A.** Its growth is 0.283 ± 0.018.

**Q.** And the growth [2]?
**A.** The growth was 0.255 ± 0.0087.

**Q.** And the growth [3]?
**A.** The growth was 0.228 ± 0.014.

**Q.** What about the growth [4] of the same compound?
**A.** Its growth is 0.174 ± 0.0046.

**Q.** And the growth [5]?
**A.** The growth was 0.144 ± 0.0086.

**Q.** `Cc1cn([C@H]2C=C[C@@H](CO)O2)c(=O)[nH]c1=O` [Stavudine] was tested. Which growth [1] did it give?
**A.** Its growth is 0.285 ± 0.023.

**Q.** What about the growth [2] of the same compound?
**A.** Its growth is 0.158 ± 0.017.

**Q.** And the growth [3]?
**A.** The growth was 0.121 ± 0.0031.

**Q.** And the growth [4]?
**A.** The growth was 0.119 ± 0.0013.

**Q.** And the growth [5]?
**A.** The growth was 0.181 ± 0.0073.

**Q.** For `CC(=O)O[C@]1(C(C)=O)CC[C@H]2[C@@H]3C=C(Cl)C4=CC(=O)CC[C@]4(C)[C@H]3CC[C@@]21C` [Chlormadinone acetate], which growth [1] is on record?
**A.** The growth was 0.156 ± 0.0078.

**Q.** What about the growth [2] of the same compound?
**A.** The growth was 0.0802 ± 0.014.

**Q.** And the growth [3]?
**A.** Its growth is 0.148 ± 0.0022.

**Q.** And the growth [4]?
**A.** The growth was 0.0653 ± 0.0047.

**Q.** And the growth [5]?
**A.** Its growth is 0.11 ± 0.0088.

**Q.** Which results are given for `CS(=O)(=O)c1ccc([C@@H](O)[C@@H](CF)NC(=O)C(Cl)Cl)cc1` [Florfenicol]?
**A.** growth [1]: 0.0406 ± 0.00059; growth [2]: 0.0395 ± 0.0002; growth [3]: 0.04123 ± 0.0004; growth [4]: 0.03917 ± 0.00012; growth [5]: 0.0409 ± 0.00017

**Q.** What does the source list for `O=C(O)c1cccnc1Nc1cccc(C(F)(F)F)c1` [Niflumic acid]?
**A.** growth [1]: 0.0693 ± 0.0078; growth [2]: 0.0488 ± 0.00046; growth [3]: 0.145 ± 0.002; growth [4]: 0.06687 ± 0.00065; growth [5]: 0.099 ± 0.0016
